What all share (assay): glycan array binding signal (z-score within array); higher = stronger binding
In test [1] the target is Fuc(a1-2)Gal(b1-4)[Fuc(a1-3)]GalNAc(b1-3)Gal(b1-4)[Fuc(a1-3)]GlcNAc. The conditions noted are these: glycan notation: IUPAC condensed, linker removed. In outline: (§1)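 Glycan array data came from 3228 arrays in the Consortium for Functional Glycomics database, and only arrays with an available protein sequence were kept. Glycan names were put into IUPAC-condensed notation, and columns mapping to the same glycan were averaged. The binding signal is a within-array Z-score, averaged across arrays of one protein sequence run at different concentrations or buffers and across linkers. A negative Z-score can be read as non-binding.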

Test [2] deals with Fuc(a1-2)Gal(b1-4)[Fuc(a1-3)]GlcNAc. The conditions noted are these: glycan notation: IUPAC condensed, linker removed. Summed up:
as §1

A further test addresses Gal(a1-3)Gal(b1-3)Glc. The following applies: glycan notation: IUPAC condensed, linker removed. Summed up:
as §1

Test [3] concerns the target Gal(b1-3)[Neu5Ac(a2-6)]GalNAc. The following applies: glycan notation: IUPAC condensed, linker removed. In outline:
as §1

Test [4] has as its target Gal(b1-4)GlcNAc(b1-3)Gal(b1-4)Glc. The conditions noted are these: glycan notation: IUPAC condensed, linker removed. In outline: as §1
The next test concerns the target Gal4S(b1-4)GlcNAc. The following applies: glycan notation: IUPAC condensed, linker removed. Summed up: as §1
The target in a further test is Glc(a1-4)Glc. The conditions noted are these: glycan notation: IUPAC condensed, linker removed. Summed up: as §1
The target in test [5] is GlcNAc(b1-3)Gal(b1-4)GlcNAc(b1-3)Gal(b1-4)GlcNAc. The following applies: glycan notation: IUPAC condensed, linker removed. Summed up: as §1
Test [6] addresses GlcNAc(b1-3)[GlcNAc(b1-6)]GlcNAc. The conditions noted are these: glycan notation: IUPAC condensed, linker removed. Summed up:
as §1

In test [7] the target is Man(a1-2)Man(a1-2)Man(a1-6)[Man(a1-3)]Man. The conditions noted are these: glycan notation: IUPAC condensed, linker removed. In outline: as §1
The target in a further test is Man(a1-2)Man(a1-3)Man. The conditions noted are these: glycan notation: IUPAC condensed, linker removed. Summed up:
as §1

Test [8] has as its target Neu5Ac(a2-3)Gal(b1-3)[Fuc(a1-4)]GlcNAc(b1-3)Gal(b1-4)[Fuc(a1-3)]GlcNAc. The following applies: glycan notation: IUPAC condensed, linker removed. In outline:
as §1

Test [9] concerns the target Neu5Ac(a2-3)Gal(b1-4)GlcNAc6S. The following applies: glycan notation: IUPAC condensed, linker removed. In outline:
as §1

Test [10] concerns the target Neu5Ac(a2-3)Gal(b1-4)[Fuc(a1-3)]GlcNAc(b1-3)Gal(b1-4)[Fuc(a1-3)]GlcNAc(b1-3)Gal(b1-4)[Fuc(a1-3)]GlcNAc. The following applies: glycan notation: IUPAC condensed, linker removed. Summed up:
as §1

The target of the next test is Neu5Ac(a2-6)GalNAc. The conditions noted are these: glycan notation: IUPAC condensed, linker removed. Summed up:
as §1

Test [11] has as its target Neu5Ac9Ac(a2-6)Gal(b1-4)GlcNAc. The following applies: glycan notation: IUPAC condensed, linker removed. In outline: as §1
The target of test [12] is Fuc(a1-2)[GalNAc(a1-3)]Gal(b1-3)GlcNAc. The following applies: glycan notation: IUPAC condensed, linker removed; mutation: E321K. Summed up: as §1
For test [13], the target named is Fuc(a1-2)[GalNAc(b1-3)]Gal. The conditions noted are these: glycan notation: IUPAC condensed, linker removed; mutation: E321K. In outline: as §1
For another test, the target named is Gal(a1-3)Gal. The following applies: glycan notation: IUPAC condensed, linker removed; mutation: E321K. Summed up:
as §1

For another test, the target named is Gal(a1-3)Gal(b1-4)GlcNAc. The conditions noted are these: glycan notation: IUPAC condensed, linker removed; mutation: E321K. Summed up: as §1
Test [14] has as its target Gal(b1-4)GalNAc(a1-3)[Fuc(a1-2)]Gal(b1-4)GlcNAc. The following applies: glycan notation: IUPAC condensed, linker removed; mutation: E321K. Summed up:
as §1

The next test deals with Gal(b1-4)Glc. The conditions noted are these: glycan notation: IUPAC condensed, linker removed; mutation: E321K. In outline: as §1
The target in test [15] is Gal(b1-4)GlcNAc(b1-3)Gal(b1-3)GlcNAc. The conditions noted are these: glycan notation: IUPAC condensed, linker removed; mutation: E321K. In outline: as §1
Test [16] addresses Gal(b1-4)GlcNAc(b1-3)GalNAc. The following applies: glycan notation: IUPAC condensed, linker removed; mutation: E321K. Summed up: as §1
For test [17], the target named is Gal(b1-4)GlcNAc(b1-6)[Gal(b1-3)]GalNAc. The conditions noted are these: glycan notation: IUPAC condensed, linker removed; mutation: E321K. In outline: as §1
The next test has as its target Gal6S(b1-4)Glc6S. The conditions noted are these: glycan notation: IUPAC condensed, linker removed; mutation: E321K. Summed up: as §1
Test [18] deals with GlcNAc(b1-3)[GlcNAc(b1-6)]GalNAc. The conditions noted are these: glycan notation: IUPAC condensed, linker removed; mutation: E321K. In outline:
as §1

The target of the next test is GlcNAc(b1-4)GlcNAc. The following applies: glycan notation: IUPAC condensed, linker removed; mutation: E321K. In outline:
as §1

The target in test [19] is GlcNAc(b1-4)GlcNAc(b1-4)GlcNAc(b1-4)GlcNAc(b1-4)GlcNAc(b1-4)GlcNAc. The conditions noted are these: glycan notation: IUPAC condensed, linker removed; mutation: E321K. Summed up: as §1
Test [20] addresses Neu5Ac(a2-3)Gal(b1-3)GalNAc6S. The following applies: glycan notation: IUPAC condensed, linker removed; mutation: E321K. In outline:
as §1

Test [21] deals with Neu5Ac(a2-3)Gal(b1-4)GlcNAc(b1-3)Gal(b1-3)GlcNAc. The following applies: glycan notation: IUPAC condensed, linker removed; mutation: E321K. Summed up: as §1
Test [22] has as its target Neu5Ac(a2-3)Gal(b1-4)GlcNAc(b1-3)Gal(b1-4)[Fuc(a1-3)]GlcNAc. The conditions noted are these: glycan notation: IUPAC condensed, linker removed; mutation: E321K. In outline:
as §1

Test [23] addresses Neu5Ac(a2-3)Gal6S(b1-4)GlcNAc. The conditions noted are these: glycan notation: IUPAC condensed, linker removed; mutation: E321K. Summed up: as §1
Test [24] addresses Neu5Ac(a2-3)GalNAc(b1-4)GlcNAc. The conditions noted are these: glycan notation: IUPAC condensed, linker removed; mutation: E321K. In outline:
as §1

Test [25] concerns the target Neu5Ac(a2-6)Gal(b1-4)GlcNAc(b1-2)Man(a1-3)[GlcNAc(b1-2)Man(b1-4)GlcNAc(b1-2)Man(a1-6)]Man(b1-4)GlcNAc(b1-4)GlcNAc. The following applies: glycan notation: IUPAC condensed, linker removed; mutation: E321K. In outline:
as §1

The target in test [26] is Neu5Ac(a2-6)Gal(b1-4)GlcNAc(b1-3)Gal(b1-4)GlcNAc. The following applies: glycan notation: IUPAC condensed, linker removed; mutation: E321K. Summed up: as §1
Test [27] has as its target Neu5Ac(a2-8)Neu5Ac(a2-8)Neu5Ac. The conditions noted are these: glycan notation: IUPAC condensed, linker removed; mutation: E321K. In outline:
as §1

Test [28] deals with Neu5Ac(a2-8)Neu5Ac(a2-8)Neu5Ac(a2-3)Gal(b1-4)Glc. The following applies: glycan notation: IUPAC condensed, linker removed; mutation: E321K. Summed up:
as §1

The target in the next test is Neu5Ac(b2-6)GalNAc. The conditions noted are these: glycan notation: IUPAC condensed, linker removed; mutation: E321K. In outline:
as §1

The entries come from a sample that favours the strongest signals as a whole.

B1: 7WC (Trifolium repens) (protein)
chain: MGTITSYAVVFDAGSTGSRVHVYHFDQNLDLLHIGKDVEFYNKIQPGLSAYADNPEQAAKSLIPLLEQAENVVPEDFHSKTPIRLGATAGLRLLDGDASERILQAVRDMLNNKSTFNVQPDAVSIIDGTQEGSYLWVTINYVLGNLGKRFTNTVGVIDLGGGSVQMAYAVSKKTARNAPKVTDGEDPYIKKIVLKGKPYDLYVHSYLHFGREASRAEILKVTHGSASPCILAGFDGIYTYSGEEFKASAPTSGANFDKCKKIIQKALKLDYPCPYQNCTFGGIWNGGGGSGQKKLFAASSFFYLPQDVGMVDPNKSNLKLRPVDLENKAKIVCTLNVEDVKSAYPLLEKFNIVPYACMDLIYQYELLVDGFGLDPLQEITAGEKIEYQEALVDAAWALGNAVEAVLLLPKFERLMYFVVEHHHHHH
As for B1, the “glycan array binding signal (z-score)” value in [1] is -0.347; in test [2] it was -0.391; with Gal(a1-3)Gal(b1-3)Glc, -0.298; in [3], -0.464; in test [4], -0.215; with Gal4S(b1-4)GlcNAc, -0.335. The “glycan array binding signal (z-score)” value with Glc(a1-4)Glc was 2.65; in [5] it was -0.327; in [6], 0.685; in [7], 9.79; in the test with Man(a1-2)Man(a1-3)Man, -0.261; in test [8] it was 4.17. Besides, the “glycan array binding signal (z-score)” value is -0.474 in test [9], 2.57 in test [10], -0.153 with Neu5Ac(a2-6)GalNAc and -0.491 in test [11].

B2: Surfactant Protein D (Human); Neck + Carbohydrate Recognition Domain (NCRD) (Homo sapiens) (protein)
chain: MLLFLLSALVLLTQPLGYLEAEMKTYSHRTMPSACTLVMCSSVESGLPGRDRDGREGPRGEKGDPGLPGAAGQAGMPGQAGPVGPKGDNGSVGEPGPKGDTGPSGPPGPPGVPGPAGREGALGKQGNIGPQGKPGPKGEAGPKGEVGAPGMQGSAGARGLAGPKGERGVPGERGVPGNTGAAGSAGAMGPQGSPGARGPPGLKGDKGIPGDKGAKGESGLPDVASLRQQVEALQGQVQHLQAAFSQYKKVELFPNGQSVGEKIFKTAQFVKPFTEAQLLCTQAGGQLASPRSAAENAALQQLVVAKNEAAFLSMTDSKTEGKFTYPTGESLVYSNWAPGKPNDDGGSEDCVEIFTNGKWNDRACGEKRLVVCEF
As to B2, the “glycan array binding signal (z-score)” value is -0.011 in test [2] (mutation: E321K); -0.437 in test [12]; -0.418 in [13]; -0.277 in the test with Gal(a1-3)Gal; 0.494 in the test with Gal(a1-3)Gal(b1-4)GlcNAc; -0.87 in test [14]. Further, the “glycan array binding signal (z-score)” value is -0.968 with Gal(b1-4)Glc; -0.871 in test [15]; -0.758 in test [16]; -0.831 in test [17]; 2.78 with Gal6S(b1-4)Glc6S; -0.62 in test [18]. For the same molecule, the “glycan array binding signal (z-score)” value in the test with GlcNAc(b1-4)GlcNAc was 2.94; in test [19], -0.106; in test [7] (mutation: E321K), 0; in test [20] it was 0.404; in [21] it was -0.578; in test [22], 0.062. Further, the “glycan array binding signal (z-score)” value in test [23] is 0.549; in [24], 3.92; in test [25], 5.34; in test [26], -0.587; in [27] it was -0.381; in [28], -0.475. In addition, the “glycan array binding signal (z-score)” value with Neu5Ac(b2-6)GalNAc was 3.67.
